The source made the active and inactive calls. The calls were made as follows: active = hit-call score of the fitted dose curve at least 0.9, where 1 is the maximum; inactive = score below 0.9.
Experiments:
Conditions in all cases: mRNA level, 48 h; actives raise or lower the signal
[1] = read-out: Apoptosis regulator Bcl-2 (Homo sapiens) (UniProt P10415); experiment: LTEA_HepaRG_BCL2: Life Technologies and Expression Analysis (LTEA) Assay for Bcl-2 gene using HepaRG (AID 2283475)
In short: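 Plated human HepaRG cells are exposed to test chemicals for 48 h across eight concentrations from 100 uM downward in half-log steps (0.5% DMSO). BCL2 expression is then measured by qRT-PCR with housekeeping normalisation and fitted bidirectionally against vehicle.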

[2] = read-out: Bcl-2 (BID) gene, BID (gene 637); experiment: LTEA_HepaRG_BID: Life Technologies and Expression Analysis (LTEA) Assay for Bcl-2 (BID) gene using HepaRG (AID 2283476)
In short: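 Cells are plated, cultured 48 h, switched to serum-free induction medium, then dosed 48 h (100 uM top, half-log steps, 0.5% DMSO). RNA is isolated and BID expression read by qRT-PCR.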

[3] = read-out: Caspase-3 (Homo sapiens) (UniProt P42574); experiment: LTEA_HepaRG_CASP3: Life Technologies and Expression Analysis (LTEA) Assay for cysteine-aspartic acid protease (CASP3) using HepaRG (AID 2283477)
In short: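 In HepaRG liver cells dosed for 48 h at up to 100 uM (eight-point, duplicate), CASP3 expression changes are scored by qRT-PCR. Activity is fitted in both directions with 0.5% DMSO as baseline.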

[4] = read-out: Cytochrome P450 (CYP1A2), CYP1A2 (gene 1544); experiment: LTEA_HepaRG_CYP1A2: Life Technologies and Expression Analysis (LTEA) Assay for Cytochrome P450 (CYP1A2) using HepaRG (AID 2283479)
In short: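 Assesses CYP1A2 mRNA in human HepaRG liver cells after 48 h chemical exposure at up to 100 uM. Values come from qRT-PCR with bidirectional curve fitting relative to DMSO.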

[5] = read-out: cysteine-aspartic acid protease (CASP8), CASP8 (gene 841); experiment: LTEA_HepaRG_CASP8: Life Technologies and Expression Analysis (LTEA) Assay for cysteine-aspartic acid protease (CASP8) using HepaRG (AID 2283480)
In short: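 qRT-PCR readout of CASP8 mRNA, normalized to three housekeeping genes, after 48 h chemical exposure of HepaRG cells; 8-point half-log series, top 100 uM, 0.5% DMSO vehicle. Bidirectional curve fitting against DMSO baseline.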

[6] = read-out: Cytochrome P450 (CYP2B6), CYP2B6 (gene 1555); experiment: LTEA_HepaRG_CYP2B6: Life Technologies and Expression Analysis (LTEA) Assay for Cytochrome P450 (CYP2B6) using HepaRG (AID 2283481)
In short: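 Using 48 h treatment of HepaRG cells in serum-free induction medium, concentrations spanned half-log steps from 100 uM in 0.5% DMSO vehicle. CYP2B6 mRNA induction or loss is scored by qRT-PCR against DMSO.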

[7] = read-out: Cytochrome P450 2C19 (Homo sapiens) (UniProt P33261); experiment: LTEA_HepaRG_CYP2C19: Life Technologies and Expression Analysis (LTEA) Assay for CYP2C19 using HepaRG (AID 2283482)
In short: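 Human HepaRG liver cells received test chemicals for 48 h (highest 100 uM, half-log dilutions in 0.5% DMSO). CYP2C19 mRNA induction or loss is read by multiplexed qRT-PCR and fitted in both directions versus vehicle.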

[8] = read-out: CYP2C8 (gene 1558); experiment: LTEA_HepaRG_CYP2C8: Life Technologies and Expression Analysis (LTEA) Assay for CYP2C8 using HepaRG (AID 2283483)
In short: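 HepaRG (human liver line), 48 h chemical exposure, 8-pt half-log series from 100 uM, 0.5% DMSO vehicle. Readout: CYP2C8 transcript by qRT-PCR, housekeeping-normalized. Bidirectional fit vs DMSO baseline.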

[9] = read-out: CYP2C9 (gene 1559); experiment: LTEA_HepaRG_CYP2C9: Life Technologies and Expression Analysis (LTEA) Assay for CYP2C9 using HepaRG (AID 2283484)
In short: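 HepaRG, 48 h dosing, 8-pt half-log series, top 100 uM, 0.5% DMSO vehicle. Read-out: CYP2C9 transcript by TaqMan qRT-PCR, housekeeping-normalized (ACTB/GAPDH/POLR2A). Gain or loss fitted vs DMSO baseline.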

[10] = read-out: CYP2E1 (gene 1571); experiment: LTEA_HepaRG_CYP2E1: Life Technologies and Expression Analysis (LTEA) Assay for CYP2E1 using HepaRG (AID 2283485)
In short: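 Readout is qRT-PCR of CYP2E1 mRNA, normalized to three housekeeping genes and fitted bidirectionally against 0.5% DMSO. HepaRG cells were dosed 48 h at eight concentrations, highest 100 uM with half-log dilutions.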

[11] = read-out: CYP4A11 (gene 1579); experiment: LTEA_HepaRG_CYP4A11: Life Technologies and Expression Analysis (LTEA) Assay for CYP4A11 using HepaRG (AID 2283486)
In short: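 Readout is CYP4A11 mRNA induction or suppression (qRT-PCR, ACTB/GAPDH/POLR2A normalization) in human HepaRG cells after 48 h chemical treatment, concentrations to 100 uM in 0.5% DMSO, fitted bidirectionally against vehicle.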

[12] = read-out: Cytochrome P450 3A4 (Homo sapiens) (UniProt P08684); experiment: LTEA_HepaRG_CYP3A4: Life Technologies and Expression Analysis (LTEA) Assay for CYP3A4 using HepaRG (AID 2283487)
In short: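 HepaRG, 48 h exposure, 8-pt CRC from 100 uM (half-log), 0.5% DMSO, duplicates; serum-free induction medium. Readout: CYP3A4 mRNA, qRT-PCR, ACTB/GAPDH/POLR2A normalization. Bidirectional fit vs DMSO.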

[13] = read-out: DNA damage-inducible transcript 3 (DDIT3), DDIT3 (gene 1649); experiment: LTEA_HepaRG_DDIT3: Life Technologies and Expression Analysis (LTEA) Assay for DNA damage-inducible transcript 3 (DDIT3) using HepaRG (AID 2283488)
In short: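 Cells are human HepaRG liver cells treated for 48 h with eight half-log concentrations up to 100 uM in 0.5% DMSO. Transcript levels come from qRT-PCR normalized to three housekeeping genes, with activity fitted in both directions relative to vehicle.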

[14] = read-out: Pro-epidermal growth factor (Homo sapiens) (UniProt P01133); experiment: LTEA_HepaRG_EGF: Life Technologies and Expression Analysis (LTEA) Assay for Epidermal growth factor (EGF) using HepaRG (AID 2283489)
In short: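 EGF expression changes in human HepaRG cells are scored by bidirectional fitting relative to 0.5% DMSO controls. Chemicals are tested at eight half-log concentrations up to 100 uM for 48 h in serum-free induction medium.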

[15] = read-out: Early growth response protein 1 (EGR1) transcription factor, EGR1 (gene 1958); experiment: LTEA_HepaRG_EGR1: Life Technologies and Expression Analysis (LTEA) Assay for Early growth response protein 1 (EGR1) transcription factor using HepaRG (AID 2283490)
In short: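 HepaRG, 48 h exposure, 8-pt half-log series from 100 uM, 0.5% DMSO vehicle; EGR1 transcript by TaqMan qRT-PCR (Fluidigm array), housekeeping-normalized; bidirectional fit relative to DMSO baseline.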

[16] = read-out: Ezrin (EZR), EZR (gene 7430); experiment: LTEA_HepaRG_EZR: Life Technologies and Expression Analysis (LTEA) Assay for Ezrin (EZR) using HepaRG (AID 2283491)
In short: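 Read-out is EZR transcript level by qRT-PCR, normalized to three housekeeping genes and fitted bidirectionally against the DMSO control. Human HepaRG cells received test chemicals for 48 h at eight half-log concentrations up to 100 uM in 0.5% DMSO.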

[17] = read-out: CYP3A5 (gene 1577); experiment: LTEA_HepaRG_CYP3A5: Life Technologies and Expression Analysis (LTEA) Assay for CYP3A5 using HepaRG (AID 2283493)
In short: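 Human HepaRG hepatic cells receive 48 h chemical treatment at eight concentrations (half-log steps from 100 uM) in 0.5% DMSO. Expression of CYP3A5 is quantified by Fluidigm qRT-PCR and normalized to three reference genes.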

[18] = read-out: Fatty Acid-Binding Protein 1 (FABP1), FABP1 (gene 2168); experiment: LTEA_HepaRG_FABP1: Life Technologies and Expression Analysis (LTEA) Assay for Fatty Acid-Binding Protein 1 (FABP1) using HepaRG (AID 2283494)
In short: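 qRT-PCR readout of FABP1 transcript (normalized to three housekeeping genes) after 48 h chemical exposure of HepaRG cells; eight concentrations, half-log steps, max 100 uM, 0.5% DMSO vehicle; gain or loss fitted relative to DMSO baseline.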

[19] = read-out: Cytochrome P450 (CYP24A1), CYP24A1 (gene 1591); experiment: LTEA_HepaRG_CYP24A1: Life Technologies and Expression Analysis (LTEA) Assay for Cytochrome P450 (CYP24A1) using HepaRG (AID 2283478)
In short: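 Human liver HepaRG cultures receive each chemical for 48 h across an eight-point half-log series topping at 100 uM in 0.5% DMSO. Induction or suppression of CYP24A1 mRNA is scored relative to vehicle after housekeeping-gene normalization.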

Measured: outcome

Caspase-3 (Homo sapiens), sequence (P42574 whole entry, looked up): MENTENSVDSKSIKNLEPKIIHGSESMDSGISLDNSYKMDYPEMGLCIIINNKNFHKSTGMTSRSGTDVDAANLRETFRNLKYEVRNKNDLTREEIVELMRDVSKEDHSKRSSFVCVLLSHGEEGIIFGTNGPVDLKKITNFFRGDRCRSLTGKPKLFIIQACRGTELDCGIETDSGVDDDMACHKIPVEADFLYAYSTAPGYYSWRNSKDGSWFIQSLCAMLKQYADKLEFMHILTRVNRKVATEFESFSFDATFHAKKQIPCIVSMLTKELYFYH
Cytochrome P450 3A4 (Homo sapiens), sequence (P08684 whole entry, looked up): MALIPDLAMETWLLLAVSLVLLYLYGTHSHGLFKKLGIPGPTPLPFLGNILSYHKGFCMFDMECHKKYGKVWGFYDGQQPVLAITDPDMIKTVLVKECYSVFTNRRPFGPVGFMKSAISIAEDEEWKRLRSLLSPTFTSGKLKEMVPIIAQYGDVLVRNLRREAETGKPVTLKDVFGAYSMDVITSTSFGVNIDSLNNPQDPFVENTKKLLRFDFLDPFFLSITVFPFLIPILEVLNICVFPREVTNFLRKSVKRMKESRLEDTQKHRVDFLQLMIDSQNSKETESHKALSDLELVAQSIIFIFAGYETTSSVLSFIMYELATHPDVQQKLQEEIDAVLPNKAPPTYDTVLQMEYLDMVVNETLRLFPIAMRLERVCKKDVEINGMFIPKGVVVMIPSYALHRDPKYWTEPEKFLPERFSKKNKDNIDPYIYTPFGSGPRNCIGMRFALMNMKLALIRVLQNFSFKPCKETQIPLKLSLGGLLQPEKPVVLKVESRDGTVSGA
Cytochrome P450 2C19 (Homo sapiens), sequence (P33261 whole entry, looked up): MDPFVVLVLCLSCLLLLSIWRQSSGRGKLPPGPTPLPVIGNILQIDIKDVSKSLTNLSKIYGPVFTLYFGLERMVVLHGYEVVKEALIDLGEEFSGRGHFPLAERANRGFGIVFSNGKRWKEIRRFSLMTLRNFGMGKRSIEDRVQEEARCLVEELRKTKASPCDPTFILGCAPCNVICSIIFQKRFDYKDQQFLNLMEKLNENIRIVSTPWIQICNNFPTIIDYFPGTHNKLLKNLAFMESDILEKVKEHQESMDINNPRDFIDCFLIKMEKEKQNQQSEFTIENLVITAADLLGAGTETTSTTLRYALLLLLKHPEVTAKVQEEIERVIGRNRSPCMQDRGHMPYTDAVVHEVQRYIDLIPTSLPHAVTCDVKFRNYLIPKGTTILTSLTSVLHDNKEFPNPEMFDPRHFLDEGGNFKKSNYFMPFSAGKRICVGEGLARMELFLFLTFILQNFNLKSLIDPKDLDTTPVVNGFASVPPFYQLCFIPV
Apoptosis regulator Bcl-2 (Homo sapiens), sequence (P10415 whole entry, looked up): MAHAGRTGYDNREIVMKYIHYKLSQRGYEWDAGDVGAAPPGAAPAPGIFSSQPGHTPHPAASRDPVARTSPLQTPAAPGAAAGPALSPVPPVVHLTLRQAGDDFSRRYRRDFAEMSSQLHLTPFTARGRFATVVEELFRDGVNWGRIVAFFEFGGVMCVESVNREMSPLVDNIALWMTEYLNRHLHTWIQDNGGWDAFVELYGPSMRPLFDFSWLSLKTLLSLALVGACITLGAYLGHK

CC1=CC(=O)/C(=C(/C)O)C(=O)O1
not listed: [19]
inactive: all other assays above

CCCCCCCCCCCCO
not listed: [19]
inactive: all other assays above

c1ccc2n[nH]nc2c1
not listed: [5] | [10]
inactive: all other assays above

From PubChem BioAssay (EPA / NIEHS)
